Compounds without any hit were thinned out: in the full panel of roughly 79,000, 15% have a hit. Activity calls are given as the source filed them. Cut-off read from the data, not from the text of the source: active = growth inhibition above about 70%; inactive = the rest.
Key:
[1] = NCI Yeast Anticancer Drug Screen. Data for the wt1 strain (AID 149);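 note: 0% = growth of vehicle-treated wt1 cultures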; settings: S. cerevisiae wt1 strain (SPY 50644) growth inhibition, active compounds read high
In short: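 wt1 yeast, compound-treated; % growth inhibition vs vehicle control.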

[2] = NCI Yeast Anticancer Drug Screen. Data for the rad50EPP+ strain (AID 151);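 note: 0% = growth of vehicle-treated control cultures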; settings: S. cerevisiae rad50 mutant strain, active compounds read high
In short: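 In this screen, rad50EPP+ yeast were exposed to compounds. Growth inhibition was scored against vehicle-treated controls.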

[3] = NCI Yeast Anticancer Drug Screen. Data for the mgt1 strain (AID 153); settings: S. cerevisiae mgt1 mutant growth inhibition, active compounds read high
In short: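 mgt1 strain exposed; growth vs vehicle control recorded as inhibition.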

[4] = NCI Yeast Anticancer Drug Screen. Data for the mec2-1 strain (AID 157); settings: S. cerevisiae mec2-1 strain, active compounds read high
In short: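 Vehicle-treated cultures served as reference for growth inhibition of compound-exposed mec2-1 yeast.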

[5] = NCI Yeast Anticancer Drug Screen. Data for the rad14 strain (AID 159);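 note: 0% = growth of vehicle-treated control cultures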; settings: S. cerevisiae rad14 strain growth inhibition, active compounds read high
In short: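 Test compounds were applied to a repair-deficient yeast strain. Its growth was then compared with that of cultures given vehicle alone, and inhibition was expressed relative to those controls.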

[6] = NCI Yeast Anticancer Drug Screen. Data for the sgs1 mgt1 strain (AID 161);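 note: 0% = growth of cultures given vehicle only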; settings: S. cerevisiae sgs1 mgt1 strain, active compounds read high
In short: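 Mutant yeast exposed to compound; growth scored against vehicle-only wells.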

[7] = NCI Yeast Anticancer Drug Screen. Data for the CLN2oe strain (AID 163);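 note: 0% = growth of vehicle-only control cultures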; settings: S. cerevisiae CLN2oe strain, active compounds read high
In short: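 Inhibition relative to vehicle-treated yeast is reported. Cells: strain with genetic alteration in cell-cycle control, grown with compound.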

[8] = NCI Yeast Anticancer Drug Screen. Data for the cln2 rad14 strain (AID 165);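 note: 0% = growth equal to vehicle treated cultures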; settings: S. cerevisiae cln2 rad14 strain, active compounds read high
In short: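 Each compound was tested on cln2 rad14 yeast. Inhibition of growth was calculated against vehicle-exposed controls.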

[9] = NCI Yeast Anticancer Drug Screen. Data for the bub3 strain (AID 167); settings: S. cerevisiae bub3 mutant strain, active compounds read high
In short: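 Yeast carrying a defined mutation is treated with each compound, and growth is compared with that of vehicle-exposed cells to give inhibition.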

[10] = NCI Yeast Anticancer Drug Screen. Data for the wt2 strain (AID 169);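 note: 0% = growth of vehicle-treated yeast cultures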; settings: S. cerevisiae wt2 strain growth inhibition, active compounds read high
In short: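 Inhibition of yeast growth was determined after compound treatment, normalised to controls receiving only vehicle.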

[11] = NCI Yeast Anticancer Drug Screen. Data for the mlh1 strain (AID 171);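 note: 0% = growth of vehicle-treated control cultures of the same strain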; settings: S. cerevisiae mlh1 strain growth inhibition, active compounds read high
In short: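 Vehicle-normalised growth inhibition of a repair- or checkpoint-altered yeast strain following compound treatment.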

[12] = NCI Yeast Anticancer Drug Screen. Data for the sgs1 strain (AID 173);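 note: 0% = growth of vehicle-only control cultures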; settings: S. cerevisiae sgs1 mutant, active compounds read high
In short: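 Screen format: yeast with repair or checkpoint alterations, compound exposure, growth read relative to vehicle.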

[13] = NCI Yeast Anticancer Drug Screen. Data for the mlh1 rad18 strain (AID 175); settings: S. cerevisiae mlh1 rad18 strain growth inhibition, active compounds read high
In short: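 Vehicle-treated cultures served as the reference for growth inhibition in a yeast strain carrying DNA damage repair alterations exposed to each compound.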

[14] = NCI Yeast Anticancer Drug Screen. Data for the rad18 strain (AID 177); settings: S. cerevisiae rad18 mutant growth inhibition, active compounds read high
In short: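 Test articles were incubated with altered yeast defective in DNA damage repair. Results are given as inhibition of growth versus vehicle.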

[15] = NCI Yeast Anticancer Drug Screen. Data for the rad50 strain (AID 155);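 note: 0% = growth of vehicle-only cultures of the same strain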; settings: S. cerevisiae rad50 strain growth inhibition, active compounds read high
In short: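 Genetically altered yeast (DNA repair pathway); compound treatment; growth inhibition vs vehicle ctrl.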

[16] = NCI Yeast Anticancer Drug Screen. Data for the rad52 strain (AID 147);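 note: 0% = growth of vehicle-treated control cultures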; settings: S. cerevisiae rad52 mutant growth inhibition, active compounds read high
In short: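 Vehicle-treated cultures served as the reference for growth inhibition of compound-exposed yeast bearing a DNA repair mutation.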

[17] = at 5.0 µM (retest, dose inferred, filed as 0.5)
[18] = at 50.0 µM (retest, dose inferred, filed as 5.0)

Measured: growth inhibition

Cn1cnc(N)c1C(=N)[Se]
inactive: [1]; at 1.2 µM -1% | [1]; at 3.7 µM 3% | [1]; at 11.0 µM 10% | [1]; at 33.0 µM 47% | [2]; at 1.2 µM 66% | [3]; at 1.2 µM 1% | [3]; at 3.7 µM -1% | [3]; at 11.0 µM 4% | [3]; at 33.0 µM 44% | [3]; at 100.0 µM 57% | [4]; at 1.2 µM -2% | [4]; at 3.7 µM 0% | [4]; [17] -46% | [4]; at 11.0 µM 48% | [4]; [18] 50% | [5]; at 1.2 µM 9% | [5]; at 3.7 µM 15% | [5]; at 11.0 µM 46% | [6]; [17] -61% | [6]; [18] -32% | [6]; at 50.0 µM 13.3% | [7]; at 1.2 µM 1% | [7]; at 3.7 µM -2% | [7]; at 11.0 µM -3% | [7]; at 33.0 µM 11% | [7]; at 100.0 µM 28% | [8]; [17] -60% | [8]; [18] -40% | [8]; at 50.0 µM -53.6% | [9]; at 1.2 µM 4% | [9]; at 3.7 µM 15% | [9]; [17] -67% | [9]; [18] 64% | [10]; at 1.2 µM 10% | [10]; at 3.7 µM 25% | [10]; at 11.0 µM 59% | [11]; at 1.2 µM 2% | [11]; at 3.7 µM -3% | [11]; at 11.0 µM 28% | [11]; at 33.0 µM 60% | [12]; at 1.2 µM 2% | [12]; at 3.7 µM -1% | [12]; at 11.0 µM 40% | [13]; [17] -126% | [14]; at 1.2 µM -9% | [14]; at 3.7 µM 7% | [14]; at 11.0 µM 58%
active: [1]; at 100.0 µM 80% | [2]; at 3.7 µM 90% | [2]; at 11.0 µM 98% | [2]; at 33.0 µM 98% | [2]; at 100.0 µM 95% | [4]; at 33.0 µM 93% | [4]; at 50.0 µM 86.5% | [4]; at 100.0 µM 93% | [5]; at 33.0 µM 91% | [5]; at 100.0 µM 94% | [9]; at 11.0 µM 80% | [9]; at 33.0 µM 97% | [9]; at 50.0 µM 78.2% | [9]; at 100.0 µM 94% | [10]; at 33.0 µM 77% | [10]; at 100.0 µM 87% | [11]; at 100.0 µM 89% | [12]; at 33.0 µM 84% | [12]; at 100.0 µM 92% | [13]; [18] 84% | [13]; at 50.0 µM 80.5% | [14]; at 33.0 µM 80% | [14]; at 100.0 µM 91%

CCC1(OC(=O)CN)C(=O)OCc2c1cc1n(c2=O)Cc2cc3ccccc3nc2-1 (stereo not drawn)
active: [1]; at 33.0 µM 88% | [1]; at 100.0 µM 94% | [2]; at 11.0 µM 85% | [2]; at 33.0 µM 92% | [2]; at 100.0 µM 93% | [15]; at 1.2 µM 94% | [15]; at 3.7 µM 96% | [15]; [17] 97% | [15]; at 11.0 µM 97% | [15]; at 33.0 µM 97% | [15]; [18] 97% | [15]; at 50.0 µM 98% | [15]; at 100.0 µM 97% | [4]; at 3.7 µM 82% | [4]; [17] 84% | [4]; at 11.0 µM 96% | [4]; at 33.0 µM 97% | [4]; [18] 95% | [4]; at 50.0 µM 99% | [4]; at 100.0 µM 98% | [5]; at 11.0 µM 76% | [5]; at 33.0 µM 93% | [5]; at 100.0 µM 96% | [6]; [18] 96% | [6]; at 50.0 µM 94% | [7]; at 33.0 µM 80% | [7]; at 100.0 µM 88% | [8]; [18] 92% | [8]; at 50.0 µM 89.2% | [9]; at 33.0 µM 79% | [9]; [18] 94% | [9]; at 50.0 µM 96.9% | [9]; at 100.0 µM 92% | [10]; at 33.0 µM 90% | [10]; at 100.0 µM 95% | [11]; at 11.0 µM 70% | [11]; at 33.0 µM 93% | [11]; at 100.0 µM 96% | [12]; at 11.0 µM 85% | [12]; at 33.0 µM 94% | [12]; at 100.0 µM 95% | [13]; at 50.0 µM 97.3% | [14]; at 33.0 µM 80% | [14]; at 100.0 µM 89%
inactive: [1]; at 1.2 µM -1% | [1]; at 3.7 µM 4% | [1]; at 11.0 µM 51% | [2]; at 1.2 µM 45% | [2]; at 3.7 µM 67% | [4]; at 1.2 µM 19% | [5]; at 1.2 µM 4% | [5]; at 3.7 µM 23% | [6]; [17] 62% | [7]; at 1.2 µM 37% | [7]; at 3.7 µM 37% | [7]; at 11.0 µM 62% | [8]; [17] 49% | [9]; at 1.2 µM 9% | [9]; at 3.7 µM 13% | [9]; [17] 8% | [9]; at 11.0 µM 44% | [10]; at 1.2 µM 0% | [10]; at 3.7 µM 4% | [10]; at 11.0 µM 67% | [11]; at 1.2 µM 3% | [11]; at 3.7 µM 15% | [12]; at 1.2 µM 8% | [12]; at 3.7 µM 38% | [13]; [17] 42% | [13]; [18] -13% | [14]; at 1.2 µM 31% | [14]; at 3.7 µM 33% | [14]; at 11.0 µM 58%

C/C(CCl)=N/NC1=NC(c2ccccc2Cl)P(=O)(NCCCNP2(=O)SC(N/N=C(/C)CCl)=NC2c2ccccc2Cl)S1 (stereo not drawn)
active: [15]; at 50.0 µM 96% | [4]; at 50.0 µM 96.3% | [6]; at 50.0 µM 93.2% | [8]; at 50.0 µM 92.3% | [9]; at 50.0 µM 95.2%
inactive: [16]; at 1.2 µM -2% | [16]; at 3.7 µM -2% | [16]; at 11.0 µM -2% | [16]; at 33.0 µM 5% | [16]; at 100.0 µM 8% | [1]; at 1.2 µM 3% | [1]; at 3.7 µM -4% | [1]; at 11.0 µM -5% | [1]; at 33.0 µM -3% | [1]; at 100.0 µM -1% | [2]; at 1.2 µM 0% | [2]; at 3.7 µM 2% | [2]; at 11.0 µM 10% | [2]; at 33.0 µM 43% | [2]; at 100.0 µM 33% | [15]; at 1.2 µM 4% | [15]; at 3.7 µM 4% | [15]; [17] -21% | [15]; at 11.0 µM 23% | [15]; at 33.0 µM 38% | [15]; [18] 8% | [15]; at 100.0 µM 34% | [4]; at 1.2 µM -4% | [4]; at 3.7 µM -4% | [4]; [17] -12% | [4]; at 11.0 µM -6% | [4]; at 33.0 µM -5% | [4]; [18] 2% | [4]; at 100.0 µM -1% | [6]; [17] -2% | [6]; [18] 51% | [7]; at 1.2 µM -13% | [7]; at 3.7 µM -4% | [7]; at 11.0 µM -1% | [7]; at 33.0 µM -16% | [7]; at 100.0 µM -22% | [8]; [17] -18% | [8]; [18] -4% | [9]; at 1.2 µM 0% | [9]; at 3.7 µM -5% | [9]; [17] -32% | [9]; at 11.0 µM 0% | [9]; at 33.0 µM 25% | [9]; [18] 61% | [9]; at 100.0 µM 18% | [10]; at 1.2 µM 0% | [10]; at 3.7 µM -2% | [10]; at 11.0 µM -2% | [10]; at 33.0 µM 17% | [10]; at 100.0 µM 13% | [11]; at 1.2 µM -2% | [11]; at 3.7 µM 3% | [11]; at 11.0 µM 4% | [11]; at 33.0 µM 22% | [11]; at 100.0 µM 16%
